As usually defined, the inhibition is the relative decrease from the control value, in per cent.

Each structure is given as a SMILES string. Screen size: about 290,000 compounds; about 11,000 (3.8%) were called active. The list comes from a sample in which actives are over-represented; it also holds similar structures and randomly drawn compounds. Unmarked numbers belong to inactive results.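 How the source made its calls: active means mean replicate inhibition above about 79%, with every replicate also reaching it (limit read from the data); inconclusive means only one of the two criteria met; inactive means mean below limit and not every replicate reaching it.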

The target of the assay is FAD-linked sulfhydryl oxidase ALR (Homo sapiens) (UniProt P55789). The experiment in a line: ALR-catalysed DTT oxidation blockers – biochemical, H2O2 detection, HRP-luminol luminescence, single point, primary screen (AID 485317). The conditions noted are these: purified ALR, hits give high values, concentration not given here.
FAD-linked sulfhydryl oxidase ALR (Homo sapiens), sequence (P55789 whole entry, looked up): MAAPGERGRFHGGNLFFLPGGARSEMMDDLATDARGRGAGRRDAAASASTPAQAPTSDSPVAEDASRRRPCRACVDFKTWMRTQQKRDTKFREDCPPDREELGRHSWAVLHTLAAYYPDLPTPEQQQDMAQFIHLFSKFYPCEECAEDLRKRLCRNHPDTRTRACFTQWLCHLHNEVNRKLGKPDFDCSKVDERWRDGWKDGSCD
For `Cc1nc(SCc2ccc(F)cc2)c([N+](=O)[O-])[nH]1`, the inhibition is 1.42%.

On to `S=C(Nc1ccc(Br)cc1)NC1CCN(Cc2ccccc2)CC1`, for which the inhibition is 17%.

On to `Cn1c(CCN2CCCC2)nc2cc(NS(=O)(=O)c3ccccc3)ccc21`, for which the inhibition was -0.934%.

On to `COc1ccc(Cl)cc1NS(=O)(=O)c1cccc(C(=O)NC2CCC(O)CC2)c1` (stereo not drawn), for which the inhibition was -6.32%.

Take `CCOc1ccc(-n2c(SCC(=O)OC)nc3sc4c(c3c2=O)CCN(C)C4)cc1`: the inhibition is 99.2% (active).

As for `Cc1ccc(Br)c(NS(=O)(=O)c2cccc(C(=O)N3CCNC(=O)C3)c2)c1`, the inhibition was -0.146%.

`CC(C)Cn1c(SCC(=O)Nc2ccc(Cl)cc2F)nc(O)cc1=O`: the inhibition is 98.5% (active).

For `CC(=O)c1ccc2c(c1)c1ccccc1n2CC(C)C`, the inhibition is -8.57%.

Consider `O=C(CNC(=O)c1n[nH]c2ccccc12)Nc1cc(Cl)ccc1Cl`, for which the inhibition is -1.04%.

With `CC(C)CC1(C)NC(=O)N(CC(=O)Nc2ccc3c(c2)OCCO3)C1=O` (stereo not drawn), the inhibition is 4.51%.

Take `CCN1C(=O)[C@H]2[C@@H](c3ccc(-c4ccc(F)cc4)cc3)N[C@@](Cc3ccccc3)(C(=O)OC)[C@H]2C1=O`: the inhibition was -2.13%.

As for `COc1ccc(-c2csc(NC3OC(=O)c4ccccc43)n2)cc1` (stereo not drawn), the inhibition is 22.4%.

With `COc1cc(N=Cc2c(O)[nH]c3ccccc23)cc(OC)c1OC`, the inhibition is 96.6% (active).

Take `NC(=O)c1oc2ccccc2c1NC(=O)Cc1ccccc1`: the inhibition was -7.38%.

As to `Cn1c(CC2Sc3ccccc3NC2=O)nnc1SCC(=O)c1ccc(Cl)cc1` (stereo not drawn), the inhibition was 92.8% (active).

For `COc1ccc(C(=O)Nc2ccc(N3CCC(C)CC3)cc2)cc1Br`, the inhibition was -4.62%.

`CC1=NNC(=O)C1Cc1c(Cl)cccc1Cl` (stereo not drawn): the inhibition was 13.8%.

Take `CCCCCC(=O)N1CCN(S(=O)(=O)c2ccc3c(c2)OCCCO3)CC1`: the inhibition is 1.7%.

As for `CSCC[C@H](NC(=O)N1CCn2c1nc1ccccc12)C(=O)NC1CCCCC1`, the inhibition was 98.2% (active).

`COC(=O)C1=C(C)N(c2ccc(Br)cc2)C(=O)/C1=C\c1ccco1`: the inhibition was 3.31%.

Take `Oc1ccc(-c2onc3ccc(Cl)cc23)cc1`: the inhibition was 81% (active).

Take `COc1ccc(C(=O)O)cc1S(=O)(=O)NC1CCN(Cc2ccccc2)CC1`: the inhibition was -0.811%.

As to `Cc1nc(SCC(=O)NC2CCCCC2C)c(C#N)c(C)c1C` (stereo not drawn), the inhibition was -0.312%.

With `Cc1ccc(S(=O)(=O)c2ccc(Oc3ccccc3)cc2)cc1`, the inhibition is -8.5%.

As for `COc1ccc(N2CCN(CCNC(=O)CCN3C(=O)COc4ccccc43)CC2)cc1`, the inhibition was 80.3% (active).

For `O=C(CSc1nc2ccccc2c(=O)n1-c1ccccc1F)N1CCOCC1`, the inhibition is -2.73%.

On to `CN(C(=O)c1cccc(NC(=O)C2CCN(C(=O)OC(C)(C)C)CC2)c1)C1CCC1`, for which the inhibition was 4.19%.

For the molecule `CC(C)Cn1c(N)c(C(=O)COC(=O)C2CCCN2C(=O)c2cccs2)c(=O)n(C)c1=O` (stereo not drawn), the inhibition was -23.1%.

In the case of `CS(=O)(=O)c1ccc(Cl)c(NC(=O)COC(=O)c2ncc(Cl)c(Cl)c2Cl)c1`, the inhibition is 0.688%.

Turning to `O=S(=O)(Nc1ccc2nc(-c3ccco3)[nH]c2c1)c1ccccc1`, the inhibition is 88.8% (active).

Turning to `CCc1ccc(-c2cc(C(=O)NCc3ccco3)c3ccccc3n2)s1`, the inhibition was 52.8%.

Turning to `CCN(CCCNC(=O)CCn1c(=O)[nH]c2ccsc2c1=O)c1ccccc1`, the inhibition was 99.3% (active).

Regarding `COc1ccc(NC(=O)CSc2nc(SC)ns2)c(OC)c1`, the inhibition was 84.5% (active).

`COc1ccc(NC(=O)CCN2CCCC2)c(OC)c1`: the inhibition was -4.61%.

Regarding `CC(=O)Nc1ccc(SC[C@H](Cc2ccccc2)N2CC[C@@H](C)CCC2=O)cc1`, the inhibition was 97.9% (active).

As to `O=C(Nc1ccc(C(=O)N2CCOCC2)cc1)Nc1cccc(C(F)(F)F)c1`, the inhibition was -2.29%.

With `CSC1=NCCN1C(=O)Cc1cccc2ccccc12`, the inhibition is -43.6%.

For the molecule `Cc1ccc(NC(=O)c2ccc(Cl)nc2)cc1S(=O)(=O)N1CCOCC1`, the inhibition is -4.04%.

In the case of `Cc1c(C(=O)OCC(=O)N2CCCC2=O)oc2ccccc12`, the inhibition was -37.2%.

`CCCCCCNC(=O)CSc1nccn1Cc1ccccc1`: the inhibition is -0.072%.

As to `CN1C=CC=C/C1=C1\SC(=S)N(Cc2ccccc2)C1=O`, the inhibition is -1.3%.

On to `CC(=O)CC(CC(=O)NC1CCCCC1)c1ccccc1` (stereo not drawn), for which the inhibition was -6.14%.

With `Cc1cc(O)ccc1NC1=CC(=O)CC(C)(C)C1`, the inhibition was 92.3% (active).

`COc1ccc(NC(=O)C2CCC(CNc3c(N4CCCCC4)c(=O)c3=O)CC2)c(OC)c1` (stereo not drawn): the inhibition is -10.1%.

On to `COc1ccccc1-c1nnc(-c2ccc(F)cc2)o1`, for which the inhibition was 2.91%.

Take `O=C(CSc1nnc(-c2cccnc2)n1Cc1ccco1)c1ccc(Cl)cc1`: the inhibition is 54.6%.

On to `CN(C)c1ccc(/C=N/NC(=O)c2ccc(Cn3cc(Br)cn3)o2)cc1`, for which the inhibition is 98.5% (active).

In the case of `CCC(C)(C)NC(=O)C1c2ccccc2Oc2ccccc21`, the inhibition was -6.09%.

For `COc1ccc(/C=N/Nc2cc(N3CCOCC3)nc(C)n2)c(OC)c1`, the inhibition was 32.1%.

`CCCC[C@@H]1CN=C(N)N1CCc1cc(C(F)(F)F)cc(C(F)(F)F)c1`: the inhibition is -42.9%.

Turning to `CC1(C)O[C@@H]2[C@H](O1)[C@@H](COS(=O)(=O)O)O[C@H]2n1cnc2c(=O)[nH]cnc21`, the inhibition was -3.87%.

In the case of `Cc1ccc(-c2c3c(=O)n(C)c(=O)n(C)c3cn2-c2ccccc2O)cc1`, the inhibition is -5.8%.

Take `Cc1csc(NC(=O)C2=COCCO2)n1`: the inhibition is 1.03%.

`Cc1nn(CC(=O)NCC2CCCO2)c(=O)c2cc3ccccc3n12` (stereo not drawn): the inhibition was -2.19%.

Regarding `CCOc1ccc(Br)cc1S(=O)(=O)N1CCC(C(=O)O)CC1`, the inhibition is -9.17%.

For the molecule `CCOc1ccc(C(=O)NCC(=O)N2CCCCCCC2)cc1OCC`, the inhibition is -5.97%.

For the molecule `CC(C)CN(C(=O)COC(=O)c1ccc(Cl)c(N)c1)c1c(N)n(Cc2ccccc2)c(=O)[nH]c1=O`, the inhibition is -4.01%.

Consider `Cn1c(SCC(=O)N2CCCCC2)nc2c(c1=O)SCC2`, for which the inhibition is -0.76%.

The values above are taken from PubChem BioAssay AID485317 (Broad Institute, 2010).
